# Data: PubChem BioAssay (NCATS)
# Where “and” joins values, the source holds several entries; their conditions need not be identical. Equal values may be shown once. Results filed as inconclusive are left out. A call without a number means that no potency is given here. Calls of active or inactive are those of the source. Unless noted, the call rests on the fitted dose curve; in most records, active means well fitted curve in the direction sought with a large enough effect; inconclusive means small, poorly fitted or top-dose-only effect, or another doubt; inactive means no such curve, though single readings can be large; an effect the other way counts as inactive or inconclusive.
# How the values were obtained:
# [1] = Cell Viability - MRC5 (AID 434; calls by dose curve;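 further: potency means the concentration at half of the fitted maximal effect; cells exposed to compound for 40 hours at 37 °C; potency reflects cytotoxicity seen as loss of intracellular ATP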); details: MRC5 lung fibroblast viability, qHTS
# Summary of the method: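 AC50 values come from Hill-equation fits of intracellular ATP loss, measured by CellTiter-Glo luminescence. Normal lung fibroblasts (MRC5) had 40 hr compound treatment at 37 C, normalized between DMSO and 100 uM tamoxifen.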
# [2] = Cell Viability - SK-N-SH (AID 435; calls by dose curve; further: potency means the concentration at half of the fitted maximal effect); details: SK-N-SH neuroblastoma cell viability qHTS
# Summary of the method: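 Cells seeded at 1500 per well and incubated 5 hr at 37 °C. Compound added, then 40 hr at 37 °C. CellTiter-Glo added, 20 min at room temperature, luminescence read.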
# [3] = Cell Viability - N2a (AID 540); details: N2a mouse neuroblastoma cell viability; series mostly up to 92.2 µM; further: nearly all actives have a fitted effect of over 45% in size
# Summary of the method: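 N2a mouse neuroblastoma, 1500 cells/well, 5 hr settle; compound 40 hr, 37 °C; CellTiter-Glo 20 min RT; luminescence; Hill-fit AC50.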
# [4] = Cell Viability - NIH 3T3 (AID 541); details: NIH 3T3 cell viability, qHTS; series mostly up to 92.2 µM;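 further: cells exposed to compound for 40 hours; nearly all actives have a fitted effect of over 25% in size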
# Summary of the method: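 qHTS format; 40 hr compound exposure, 37 °C; CellTiter-Glo luminescence (cellular ATP) read-out after 20 min at RT. Decrease in ATP = cytotoxicity; AC50 from standard Hill fit.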
# [5] = Cell Viability - HUV-EC-C (AID 542); details: HUV-EC-C endothelial cell viability, qHTS; series mostly up to 92.2 µM;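 further: cells exposed to compound for 40 hours; nearly all actives have a fitted effect of over 35% in size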
# Summary of the method: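 Luminescent ATP read-out (CellTiter-Glo, 20 min room temperature) after 40 hr compound treatment of HUV-EC-C cells at 37 °C. Concentration-response data fitted with the standard Hill equation to give AC50; tamoxifen and doxorubicin served as positive controls.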
# [6] = Cell Viability - H-4-II-E (AID 543); details: H-4-II-E rat hepatoma viability; series mostly up to 92.2 µM;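 further: cells exposed to compound for 40 hours; nearly all actives have a fitted effect of over 35% in size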
# Summary of the method: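 qHTS, rat hepatoma H-4-II-E, 1500 cells/well; 40 hr compound exposure, 37 °C; CellTiter-Glo ATP luminescence after 20 min RT; AC50 by standard Hill fit.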
# [7] = Cell Viability - SH-SY5Y (AID 544); details: SH-SY5Y neuroblastoma cell viability; series mostly up to 92.2 µM;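 further: cells exposed to compound for 40 hours; nearly all actives have a fitted effect of over 55% in size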
# Summary of the method: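 SH-SY5Y, 1500 cells/well, 5 hr pre-incubation 37 °C; cpd 40 hr 37 °C; CellTiter-Glo 20 min RT; luminescence (ATP) read. qHTS concentration-response, Hill fit → AC50. Tamoxifen, doxorubicin as positive controls.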
# [8] = Cell Viability - Renal Proximal Tubule (AID 545); details: renal proximal tubule cells viability, primary cells of rat origin; series mostly up to 91.7 µM;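 further: cells exposed to compound for 40 hours; nearly all actives have a fitted effect of over 40% in size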
# Summary of the method: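 Cytotoxicity is scored as a concentration-dependent drop in cellular ATP in primary rat renal proximal tubule cells exposed for 40 hr. AC50 derives from Hill modelling.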
# [9] = Cell Viability - Mesenchymal (AID 546); details: mesenchymal cells viability, qHTS; series mostly up to 91.7 µM;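 further: cells exposed to compound for 40 hours before reading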
# Summary of the method: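 CellTiter-Glo luminescence (intracellular ATP, 20 min room temperature) after 40 hr compound exposure at 37 °C of 1000 glomerulus-derived human kidney mesenchymal cells/well; AC50 values obtained by fitting qHTS concentration-response data to the Hill equation.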
# [10] = molecular target: Peroxisome proliferator-activated receptor gamma (Homo sapiens) (UniProt P37231); test: qHTS assay for small molecule agonists of peroxisome proliferator-activated receptor gamma signaling (AID 588536; active means well fitted curve in the direction sought with a large enough effect in the signal ratio, with a control signal flat, not every such curve was filed as active; the % refers to the signal ratio); details: HEK293 PPARg-UAS-bla, beta-lactamase ratio, 16 h, percent of rosiglitazone response, DMSO as zero; series mostly up to 76.7 µM
# Peroxisome proliferator-activated receptor gamma (Homo sapiens), sequence (P37231 whole entry, looked up): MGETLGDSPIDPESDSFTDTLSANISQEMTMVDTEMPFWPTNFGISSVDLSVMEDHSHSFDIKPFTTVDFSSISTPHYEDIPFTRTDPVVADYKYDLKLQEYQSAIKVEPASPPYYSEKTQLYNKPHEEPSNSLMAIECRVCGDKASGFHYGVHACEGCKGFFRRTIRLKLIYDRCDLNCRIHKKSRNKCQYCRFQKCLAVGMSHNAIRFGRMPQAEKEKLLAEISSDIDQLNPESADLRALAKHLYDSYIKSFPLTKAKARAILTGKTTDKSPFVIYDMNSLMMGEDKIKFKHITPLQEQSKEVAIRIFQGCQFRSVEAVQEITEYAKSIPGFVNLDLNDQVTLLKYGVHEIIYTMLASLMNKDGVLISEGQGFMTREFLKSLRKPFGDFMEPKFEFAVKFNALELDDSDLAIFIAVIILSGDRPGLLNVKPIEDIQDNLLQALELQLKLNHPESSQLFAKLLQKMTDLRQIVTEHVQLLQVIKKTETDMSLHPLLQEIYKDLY
# Summary of the method: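 This is an agonist-mode beta-lactamase reporter assay in HEK293 PPAR-gamma-UAS-bla cells with 1% charcoal/dextran FBS. Compound titrations ran 16 h at 37 C before CCF4 detection. EC50 and efficacy are Hill fits scaled to 2 uM rosiglitazone (100%) and DMSO basal.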
# [11] = molecular target: Vitamin D3 receptor (Homo sapiens) (UniProt P11473); test: qHTS assay for small molecule antagonists of vitamin D receptor signaling (AID 588541; calls by dose curve;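 further: receptor activated by calcitriol during compound treatment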); details: HEK293T VDR-UAS-bla, beta-lactamase ratio, antagonist mode; series mostly up to 76.7 µM
# Vitamin D3 receptor (Homo sapiens), sequence (P11473 whole entry, looked up): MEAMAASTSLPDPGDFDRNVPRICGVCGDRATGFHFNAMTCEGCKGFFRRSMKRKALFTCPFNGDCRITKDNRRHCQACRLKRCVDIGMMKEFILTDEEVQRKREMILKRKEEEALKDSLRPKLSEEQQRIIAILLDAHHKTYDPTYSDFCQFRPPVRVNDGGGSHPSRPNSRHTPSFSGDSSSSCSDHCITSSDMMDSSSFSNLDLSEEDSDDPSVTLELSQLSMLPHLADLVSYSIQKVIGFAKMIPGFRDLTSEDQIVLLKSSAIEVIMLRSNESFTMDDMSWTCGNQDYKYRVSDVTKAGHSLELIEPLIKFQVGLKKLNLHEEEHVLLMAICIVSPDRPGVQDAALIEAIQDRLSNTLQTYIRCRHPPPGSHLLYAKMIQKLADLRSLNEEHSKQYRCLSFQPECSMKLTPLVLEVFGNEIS
# Summary of the method: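 Antagonist-mode beta-lactamase reporter assay: HEK293T VDR-UAS-bla cells were exposed to titrated compound alongside 1-alpha,25-dihydroxyvitamin D3 at 3 nM final for 16 h. Values were normalized to the 50 nM agonist control and DMSO basal, with IC50 and efficacy from Hill equation fits.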
# [12] = molecular target: Vitamin D3 receptor (Homo sapiens) (UniProt P11473); test: qHTS assay for small molecule agonists of vitamin D receptor signaling (AID 588543; calls by dose curve); details: HEK293T VDR-UAS-bla, beta-lactamase ratio, 16 h; series mostly up to 76.8 µM
# Summary of the method: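 qHTS in agonist mode: compound titrations stimulate a VDR-driven β-lactamase reporter in HEK293T cells over 16 h at 37 °C. Response normalized to 50 nM 1α,25-dihydroxyvitamin D3 = 100%, DMSO = 0%; Hill fitting gives EC50 and maximal response.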
# [13] = qHTS assay for small molecule agonists of retinoid X receptor alpha signaling (AID 588544; calls by dose curve); details: HEK293T RXRa-UAS-bla, beta-lactamase reporter, 18 h; 530 nm emission
# [14] = molecular target: Retinoic acid receptor RXR-alpha (Homo sapiens) (UniProt P19793); test: as above; details: HEK293T RXRa-UAS-bla, beta-lactamase reporter, 18 h; series mostly up to 76.7 µM
# Retinoic acid receptor RXR-alpha (Homo sapiens), sequence (P19793 whole entry, looked up): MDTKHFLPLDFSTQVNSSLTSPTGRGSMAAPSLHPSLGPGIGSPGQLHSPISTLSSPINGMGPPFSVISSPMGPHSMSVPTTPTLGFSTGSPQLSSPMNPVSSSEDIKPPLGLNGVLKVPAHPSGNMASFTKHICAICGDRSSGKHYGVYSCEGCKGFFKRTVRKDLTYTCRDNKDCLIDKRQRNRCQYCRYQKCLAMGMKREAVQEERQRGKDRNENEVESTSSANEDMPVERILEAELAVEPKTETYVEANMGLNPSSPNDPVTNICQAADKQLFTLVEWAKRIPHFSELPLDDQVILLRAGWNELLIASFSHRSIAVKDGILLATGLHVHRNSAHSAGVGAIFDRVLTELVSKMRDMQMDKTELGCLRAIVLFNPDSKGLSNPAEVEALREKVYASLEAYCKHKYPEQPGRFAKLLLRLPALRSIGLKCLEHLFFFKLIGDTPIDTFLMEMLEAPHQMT
# [15] = molecular target: Thyroid hormone receptor beta (Homo sapiens) (UniProt P10828); test: qHTS assay for small molecule agonists of thyroid hormone receptor beta signaling (AID 588545; calls by dose curve); details: TR-UAS-bla GripTite HEK 293, beta-lactamase ratio, agonist mode, 18 h, percent of T3 response, DMSO as zero; series mostly up to 76.7 µM
# Thyroid hormone receptor beta (Homo sapiens), sequence (P10828 whole entry, looked up): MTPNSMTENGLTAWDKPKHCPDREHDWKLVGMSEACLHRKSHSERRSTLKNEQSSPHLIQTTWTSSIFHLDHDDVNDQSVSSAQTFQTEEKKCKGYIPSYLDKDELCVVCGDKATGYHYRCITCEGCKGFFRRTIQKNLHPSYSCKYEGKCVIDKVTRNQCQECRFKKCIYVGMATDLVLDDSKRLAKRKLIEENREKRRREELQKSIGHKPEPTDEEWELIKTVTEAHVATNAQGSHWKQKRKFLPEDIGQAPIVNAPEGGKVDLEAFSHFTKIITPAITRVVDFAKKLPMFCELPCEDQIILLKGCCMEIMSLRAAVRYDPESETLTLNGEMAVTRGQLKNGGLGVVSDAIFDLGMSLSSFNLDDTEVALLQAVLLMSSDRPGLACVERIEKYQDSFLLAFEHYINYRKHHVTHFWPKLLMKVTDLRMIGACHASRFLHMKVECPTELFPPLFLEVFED
# Summary of the method: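 Stimulation of a TR-driven beta-lactamase reporter was quantified in GripTite HEK 293 cells. Compound series ran for 18 hrs; curves were normalized to T3 and DMSO controls and fitted to yield EC50.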
# [16] = qHTS assay for small molecule antagonists of retinoid X receptor alpha signaling (AID 588546; active means well fitted inhibition curve with a large enough effect in the signal ratio, with a control signal flat, not every such curve was filed as active; the % refers to the signal ratio;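 further: cells stimulated with 9-cis-retinoic acid as agonist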); details: HEK293T RXRa-UAS-bla, beta-lactamase ratio, antagonist mode; measured here: W530 green channel, cytotoxicity proxy
# Summary of the method: (§1)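 Beta-lactamase reporter inhibition, read as CCF4 fluorescence ratio (ex 405, em 460/530 nm) after 2 h at RT. HEK293T UAS-bla cells, 2500/well, were stimulated with 9-cis-RA at 500 or 100 nM final alongside test compound for 18 h at 37 C.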
# [17] = molecular target: Retinoic acid receptor RXR-alpha (Homo sapiens) (UniProt P19793); test: as above; details: HEK293T RXRa-UAS-bla, beta-lactamase ratio, antagonist mode
# Summary of the method: as §1
# [18] = molecular target: Thyroid hormone receptor beta (Homo sapiens) (UniProt P10828); test: qHTS assay for small molecule antagonists of thyroid hormone receptor beta signaling (AID 588547; active means well fitted inhibition curve with a large enough effect in the signal ratio, with a control signal flat, not every such curve was filed as active; the % refers to the signal ratio;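 further: cells stimulated with 0.4 nM T3 agonist during compound exposure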); details: TR-UAS-bla HEK293, beta-lactamase ratio, antagonist mode, 18 h
# Summary of the method: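 Inhibition of T3-driven (0.4nM final) beta-lactamase reporter activity was measured over 0.59 nM to 92 uM compound after 18 h at 37 C. The cells were GripTite HEK293 TR-UAS-bla in charcoal/dextran-stripped serum, with CCF4 ratio read-out and IC50 from Hill fits.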
# [19] = molecular target: Voltage-gated inwardly rectifying potassium channel KCNH2 (Homo sapiens) (UniProt Q12809); test: qHTS Assay for Small Molecule Inhibitors of the Human hERG Channel Activity (AID 588834); details: U2OS BacMam hERG, FluxOR thallium flux fluorescence; series mostly up to 46.1 µM;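 further: U2OS cells transduced with hERG by BacMam; top concentration of the series differs between compounds; lower thallium flux fluorescence means stronger hERG block; nearly all actives have a fitted effect of over 50% in size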
# Voltage-gated inwardly rectifying potassium channel KCNH2 (Homo sapiens), sequence (Q12809 whole entry, looked up): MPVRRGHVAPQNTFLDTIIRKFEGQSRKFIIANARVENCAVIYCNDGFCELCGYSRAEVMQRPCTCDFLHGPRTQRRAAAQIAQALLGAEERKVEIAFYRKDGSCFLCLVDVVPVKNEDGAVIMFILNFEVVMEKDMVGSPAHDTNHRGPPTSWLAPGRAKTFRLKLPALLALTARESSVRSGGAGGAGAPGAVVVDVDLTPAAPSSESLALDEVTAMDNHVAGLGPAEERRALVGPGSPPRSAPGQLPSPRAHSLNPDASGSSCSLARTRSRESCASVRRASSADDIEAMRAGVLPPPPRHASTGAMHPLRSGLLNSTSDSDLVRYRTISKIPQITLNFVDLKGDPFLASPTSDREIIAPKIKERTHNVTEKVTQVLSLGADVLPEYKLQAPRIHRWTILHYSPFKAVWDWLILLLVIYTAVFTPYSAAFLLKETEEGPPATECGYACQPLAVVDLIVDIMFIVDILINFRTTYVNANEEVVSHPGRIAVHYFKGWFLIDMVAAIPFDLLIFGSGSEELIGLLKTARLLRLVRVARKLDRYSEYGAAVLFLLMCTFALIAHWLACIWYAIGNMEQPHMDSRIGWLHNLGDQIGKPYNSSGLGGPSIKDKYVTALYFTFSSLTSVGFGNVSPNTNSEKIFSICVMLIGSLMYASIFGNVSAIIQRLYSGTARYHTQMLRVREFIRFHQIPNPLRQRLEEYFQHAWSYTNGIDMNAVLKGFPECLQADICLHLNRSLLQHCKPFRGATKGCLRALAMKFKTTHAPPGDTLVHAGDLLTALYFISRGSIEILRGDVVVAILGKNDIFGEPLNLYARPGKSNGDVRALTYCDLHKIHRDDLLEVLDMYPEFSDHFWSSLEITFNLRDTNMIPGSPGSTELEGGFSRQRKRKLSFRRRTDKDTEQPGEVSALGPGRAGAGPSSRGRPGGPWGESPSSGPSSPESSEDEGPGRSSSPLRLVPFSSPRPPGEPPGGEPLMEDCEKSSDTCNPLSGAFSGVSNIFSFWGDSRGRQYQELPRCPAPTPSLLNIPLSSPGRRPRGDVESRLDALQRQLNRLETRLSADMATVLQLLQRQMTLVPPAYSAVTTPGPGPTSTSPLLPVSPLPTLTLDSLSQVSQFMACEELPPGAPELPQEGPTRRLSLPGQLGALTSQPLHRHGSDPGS
# Summary of the method: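 Cells were infected with hERG-BacMam virus for 4 hrs at room temperature, grown overnight, then seeded at 2000/well. After dye loading and roughly 10 min compound treatment, thallium influx was triggered and fluorescence recorded.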
# [20] = molecular target: Nuclear receptor subfamily 1 group I member 2 (Rattus norvegicus) (UniProt Q9R1A7); test: qHTS assay for small molecule activators of the rat pregnane X receptor (rPXR) signaling pathway (AID 651751; call rule not given here); details: rPXR reporter cells, luciferase (One-Glo), 24 h
# Nuclear receptor subfamily 1 group I member 2 (Rattus norvegicus), sequence (Q9R1A7 whole entry, looked up): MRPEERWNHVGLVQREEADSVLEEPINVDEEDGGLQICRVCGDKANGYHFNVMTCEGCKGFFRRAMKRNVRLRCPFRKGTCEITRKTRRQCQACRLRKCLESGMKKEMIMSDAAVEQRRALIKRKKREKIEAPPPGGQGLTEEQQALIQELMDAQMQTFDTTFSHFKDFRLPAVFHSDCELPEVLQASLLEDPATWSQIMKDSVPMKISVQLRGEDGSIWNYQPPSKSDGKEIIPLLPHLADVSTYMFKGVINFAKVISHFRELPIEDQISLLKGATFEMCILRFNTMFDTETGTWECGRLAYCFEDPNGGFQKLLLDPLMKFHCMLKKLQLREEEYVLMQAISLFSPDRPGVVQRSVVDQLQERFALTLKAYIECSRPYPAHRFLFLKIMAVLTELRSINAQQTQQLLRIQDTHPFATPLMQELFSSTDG
Compound,Potency [1],Potency [2],outcome [3],outcome [4],outcome [5],outcome [6],outcome [7],outcome [8],Potency [9],outcome [10],outcome [11],outcome [12],max response [13],outcome [14],outcome [15],max response [16],max response [17],activity change % (negative = inhibition) [18],Potency [19],max response [20]
Cc1occc(=O)c1O,> 92 µM (inactive),> 92 µM (inactive),inactive,inactive,inactive,inactive,inactive,inactive,inactive,inactive,inactive,inactive,-12.3%,inactive,inactive,-0.914%,-8.46% (inactive),-20.8% (inactive),inactive,3.86% (inactive)
CC1=CC(=O)CC(C)(C)C1(O)/C=C/C(C)=C\C(=O)O (stereo not given),> 92 µM (inactive),> 92 µM (inactive),inactive,inactive,inactive,inactive,inactive,inactive,inactive,inactive,inactive,inactive,-10.1%,inactive,inactive,-3.21%,0.0259% (inactive),-6.36% (inactive),inactive,-0.742% (inactive)
COS(C)(=O)=O,> 92 µM (inactive),> 92 µM (inactive),inactive,inactive,inactive,inactive,inactive,inactive,inactive,inactive,inactive,inactive,-12%,inactive,inactive,-12.9%,-3.69% (inactive),2.2% (inactive),inactive,0.398% (inactive)
C=C(C)[C@H]1CC=C(C)C(=O)C1,> 92 µM (inactive),> 92 µM (inactive),inactive,inactive,inactive,inactive,inactive,inactive,inactive,inactive,inactive,inactive,2.29% and 4.34%,inactive,inactive,-6.91% and -9.16%,30% (inactive) and -16.7% (inactive),1.99% (inactive),inactive,-2.55% (inactive) and 3.05% (inactive)
C=CC(C)(O)CCC=C(C)C (stereo not given),> 92 µM (inactive),> 92 µM (inactive),inactive,inactive,inactive,inactive,inactive,inactive,inactive,inactive,inactive,inactive,-15.4% and -5.89%,inactive,inactive,-4.18% and -11.2%,-7.55% (inactive) and -18.1% (inactive),22.9% (inactive) and 4.85% (inactive),inactive,2.77% (inactive) and 2.88% (inactive)
